Assay results reported in PubChem BioAssay (NCATS).
Several values for one entry are separate records, joined by “and”; a condition that tells them apart may be missing. Equal values may be shown once. Inconclusive results are not listed. Activity calls are given as the source filed them. Calls come from the whole dose curve; as a rule, active = well fitted curve in the direction sought with a large enough effect; inconclusive = small, poorly fitted or top-dose-only effect, or another doubt; inactive = no such curve, though single readings can be large; an effect the other way counts as inactive or inconclusive.

Columns and labels:
[1] = molecular target: Cellular tumor antigen p53 (Homo sapiens) (UniProt P04637); assay: Primary qHTS for small molecule compounds that upregulate eGFP-tagged delta133p53alpha (in N-terminal) cells. (AID 2060322); settings: NCI-H358 eGFP-delta133p53alpha fluorescence, 24 h; activation: hits give high values; note: nearly all actives have a fitted effect of over 75% in size; note: potency is the fitted concentration of half-maximal effect;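 for activation: cells pre-induced with doxycycline then dosed without doxycycline; 0% = DMSO vehicle and 100% = reference activator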
Method in brief: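 NCI-H358 cells pre-induced 24 h with 10 ng/ml doxycycline for eGFP-delta133p53alpha, plated dox-free and exposed 24 h at 37C to titrated compounds. Fixed, Hoechst-stained; gated GFP peak intensity by laser scanning cytometry, normalized to DMSO (0%) and 57.5 uM 5-azacytidine (100%).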

[2] = molecular target: Aldehyde dehydrogenase, mitochondrial (Homo sapiens) (UniProt P05091); assay: qHTS for Inhibitors of the Aldehyde Dehydrogenase Family (ALDH2) Primary screen (AID 2061308); settings: ALDH2 enzyme inhibition qHTS, 1536-well; series mostly up to 56 µM;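 note: plate controls were vehicle for no effect and reference inhibitor for full effect; nearly all actives have a fitted effect of over 55% in size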
[3] = molecular target: Retinaldehyde dehydrogenase 3 (Homo sapiens) (UniProt P47895); assay: qHTS for Inhibitors of the Aldehyde Dehydrogenase Family (ALDH1A3) Validation screen (AID 2061312); settings: ALDH1A3 enzyme inhibition qHTS validation, fluorescence; series mostly up to 42.4 µM; note: % is set by controls: 0 for no effect and ±100 for the full control effect; nearly all actives have a fitted effect of over 45% in size
[4] = molecular target: Retinaldehyde dehydrogenase 3 (Homo sapiens) (UniProt P47895); assay: qHTS for Inhibitors of the Aldehyde Dehydrogenase Family (ALDH1A3) Primary screen (AID 2061315); settings: ALDH inhibition qHTS; series mostly up to 56 µM;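 note: plate controls were DMSO vehicle for no effect and reference inhibitor for full effect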
[5] = BET inhibitor-based combinations targeting novel dependencies in MECOM-rearranged (r) AML: OCI-AML3 cell line (AID 2202232); settings: CellTiter-Glo luminescence, 48 h; Potency: OCI-AML3 viability; series mostly up to 46 µM; note: nearly all actives have a fitted effect of over 35% in size; note: potency is the fitted concentration of half-maximal effect
Method in brief: (§1)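 Each compound was tested at eleven concentrations on cells seeded at 500/well. After two days' incubation, ATP-based luminescence reported viability; responses relative to DMSO and blank wells yielded AUC and cell-line-centred Z-AUC.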

[6] = BET inhibitor-based combinations targeting novel dependencies in MECOM-rearranged (r) AML: MV-4-11 cell line (AID 2202233); settings: MV-4-11 AML viability, CellTiter-Glo luminescence, 48 h; series mostly up to 46 µM; note: nearly all actives have a fitted effect of over 45% in size; note: potency is the fitted concentration of half-maximal effect
Method in brief: (§2)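 First, 500 cells per well were seeded; next, drugs were pinned as 11-point doses; then plates sat 48 hr in the incubator; finally CellTiter-Glo was added and luminescence read, with AUC and Z-AUC computed.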

[7] = BET inhibitor-based combinations targeting novel dependencies in MECOM-rearranged (r) AML: UCSD-AML1 cell line (AID 2202235); settings: UCSD-AML1 AML cells viability, CellTiter-Glo, 48 h; series mostly up to 46 µM;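 note: plate controls were DMSO vehicle wells for no effect and blank wells for full effect; nearly all actives have a fitted effect of over 40% in size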
Method in brief: as §2

[8] = BET inhibitor-based combinations targeting novel dependencies in MECOM-rearranged (r) AML: AML-191 cell line (AID 2202236;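 note: plate controls were vehicle wells for no effect and wells without cells for full effect; nearly all actives have a fitted effect of over 35% in size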); settings: AML-191 viability, CellTiter-Glo luminescence, 48 h; series mostly up to 46 µM
Method in brief: as §1

[9] = BET inhibitor-based combinations targeting novel dependencies in MECOM-rearranged (r) AML: SET-2 cell line (AID 2202231); settings: SET-2 AML cells viability, CellTiter-Glo luminescence, 48 h; viability: hits give low values, concentration not given here; note: nearly all actives have a fitted effect of over 35% in size; note: potency is the fitted concentration of half-maximal effect;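 for viability: plate controls were DMSO treated cells for no effect and wells without cells for full effect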
Method in brief: as §1

[10] = BET inhibitor-based combinations targeting novel dependencies in MECOM-rearranged (r) AML: HNT-34 cell line (AID 2202234); settings: HNT-34 AML viability, CellTiter-Glo luminescence, 48 h; series mostly up to 46 µM; note: nearly all actives have a fitted effect of over 35% in size; note: potency is the fitted concentration of half-maximal effect
Method in brief: as §2

[11] = BET inhibitor-based combinations targeting novel dependencies in MECOM-rearranged (r) AML: AML-194 cell line (AID 2202237; note: nearly all actives have a fitted effect of over 40% in size; note: potency is the fitted concentration of half-maximal effect); settings: AML-194 (MECOM-r AML) viability, CellTiter-Glo, 48 h; series mostly up to 46 µM
Method in brief: as §1

Cellular tumor antigen p53 (Homo sapiens), sequence (P04637 whole entry, looked up): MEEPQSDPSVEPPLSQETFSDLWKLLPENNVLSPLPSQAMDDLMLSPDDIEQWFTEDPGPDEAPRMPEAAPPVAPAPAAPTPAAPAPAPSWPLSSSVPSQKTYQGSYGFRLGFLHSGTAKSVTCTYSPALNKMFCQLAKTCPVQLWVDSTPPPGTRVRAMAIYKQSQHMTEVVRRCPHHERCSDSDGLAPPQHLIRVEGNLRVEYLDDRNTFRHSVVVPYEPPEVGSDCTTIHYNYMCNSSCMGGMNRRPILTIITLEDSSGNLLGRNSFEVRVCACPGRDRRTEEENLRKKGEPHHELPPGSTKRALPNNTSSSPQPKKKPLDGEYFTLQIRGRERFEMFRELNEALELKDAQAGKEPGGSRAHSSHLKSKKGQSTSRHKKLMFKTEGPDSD

CCc1c(C(=O)C(N)=O)c2c(OCC(=O)OC)cccc2n1Cc1ccccc1
inactive: activation [1] -15.3% | Potency [2] | Potency [3] | Potency [4]

NCCCCCNC1(c2ccccc2)CCCCC1
inactive: activation [1] -6.68% | Potency [2] | Potency [3] | Potency [4]

O=C1CN=C(c2cccc(Br)c2)c2oc3ccccc3c2N1
inactive: activation [1] -24.3% | Potency [2] | Potency [3] | Potency [4]

COC1CC(O[C@H]2CC[C@@]3(C)C(=CCC4C3C(O)[C@@H](O)[C@]3(C)[C@@H](C(C)=O)CC[C@]43O)C2)OC(C)C1OC1CC(OC)C(OC2OC(C)C(O)C(O)C2O)C(C)O1 (stereo partly drawn)
inactive: activation [1] -14.5% | Potency [2] | Potency [4]

CN1CCc2cc3c(cc2[C@H]1[C@@H]1OC(=O)c2c1ccc1c2OCO1)OCO3
inactive: activation [1] -11% | Potency [2] | Potency [4]

CCC1(O)CCC2C3CCC4=CC(=O)CCC4C3CCC21CC (stereo not drawn)
inactive: activation [1] -2.33% | Potency [2] | Potency [4]

CC1=CC2OC3CC(O)[C@](C)([C@@]2(C)C(O)C1=O)[C@]31CO1 (stereo partly drawn)
inactive: Potency [2] | Potency [4]
active: Potency [1] 21.3 µM

C=C(C)[C@@]12O[C@@H]1[C@@]1(C)C(=CC2=O)CC[C@@H](OC(C)=O)[C@@H]1C
inactive: Potency [2] | Potency [4]
active: Potency [1] 30.1 µM

CCOC(=O)c1ccc(-c2ccc(OC(=O)N(C)Cc3cccc(-c4ccncc4)c3)cc2)cc1
inactive: activation [1] -12.9% | Potency [2] | Potency [3] | Potency [4]

CC(=O)Nc1ccc(OC[C@](C)(O)C(=O)Nc2ccc([N+](=O)[O-])c(C(F)(F)F)c2)cc1
inactive: activation [1] 44.3% and 23.4% | Potency [2] | Potency [3] | Potency [4] | Potency [5] | Potency [6] | Potency [7] | Potency [8]

C[C@]12CC[C@H](O)C[C@@H]1CC[C@@H]1[C@@H]2CC[C@]2(C)C(=O)CC[C@@H]12
inactive: activation [1] 6.33% | Potency [2] | Potency [4]

O=c1[nH]c2ccc(Cl)cc2c(N[C@@H]2CN3CCC2CC3)c1-c1nc2ccccc2[nH]1
inactive: Potency [2] | Potency [3] | Potency [4]
active: Potency [1] 17.2 µM and 2.69 µM | Potency [9] 0.332 µM | Potency [5] 0.417 µM | Potency [10] 0.59 µM

O=C(Oc1ccc([N+](=O)[O-])cc1)N1CCN(Cc2cccc(Oc3ccccc3)c2)CC1
inactive: activation [1] 1.36% and 1.43% | Potency [2] | Potency [3] | Potency [4] | viability [9] 110% | Potency [5] | Potency [7] | Potency [8] | Potency [11]

C/C1=C/[C@@H](C)C/C=C/[C@H]2[C@@H]3O[C@]3(C)[C@@H](C)[C@H]3[C@H](Cc4c[nH]c5ccccc45)NC(=O)[C@]32C(=O)/C=C\C(=O)[C@@H]1O
active: Potency [1] 11.7 µM
inactive: Potency [2] | Potency [4]

O=C1C=CC[C@@H]2[C@H]3CCCN4CCC[C@@H](CN12)[C@@H]34
inactive: activation [1] -8.56% and -6.68% | Potency [2] | Potency [3] | Potency [4] | viability [9] 108% | Potency [5] | Potency [6] | Potency [10] | Potency [7] | Potency [11]

C[C@@H]1CN(Cc2ccc(F)cc2)CCN1C(=O)COc1ccc(Cl)cc1NC(N)=O
inactive: activation [1] 1.91% | Potency [2] | Potency [3] | Potency [4] | Potency [7]

Cc1ccccc1-n1c(Cn2ncc3c(N)ncnc32)nc2cccc(C)c2c1=O
active: Potency [6] 8.33 µM
inactive: activation [1] 66.5% and 6.21% | Potency [2] | Potency [3] | Potency [4] | viability [9] 112% | Potency [5] | Potency [10] | Potency [7] | Potency [8] | Potency [11]

CCOc1ccccc1-n1c(C(C)N2CCN(C(=O)COc3ccc(Cl)cc3)CC2)nc2ccccc2c1=O (stereo not drawn)
active: Potency [9] 1.32 µM | Potency [10] 3.32 µM | Potency [11] 4.68 µM
inactive: activation [1] 0.955% | Potency [2] | Potency [3] | Potency [4]

CO[C@@H]1[C@@H](O)[C@@H](O[C@H]2CC[C@]3(C=O)C4CC[C@]5(C)[C@@H](C6=CC(=O)OC6)CC[C@]5(O)[C@@H]4CC[C@H]3C2)O[C@@H](C)[C@H]1O[C@@H]1O[C@H](CO[C@@H]2O[C@H](CO)[C@@H](O)[C@H](O)[C@H]2O)[C@@H](O)[C@H](O)[C@H]1O (stereo partly drawn)
inactive: activation [1] -9.92% | Potency [2] | Potency [4]

CCC1=CC2CN3CCc4c([nH]c5ccccc45)[C@@](C(=O)OC)(C2)[C@@H]13
inactive: activation [1] 6.11% | Potency [2] | Potency [4]

CN1CCN(c2nc3ccccc3nc2Cl)CC1
inactive: activation [1] 1% | Potency [2] | Potency [4]
